PHOSPHO1 inh = PubChem AID 1565 | Phosphoethanolamine/phosphocholine phosphatase (Homo sapiens), Q8TCT1 | recombinant PHOSPHO1, absorbance phosphatase assay | inhibition, % at 13.3 µM | 290,000 tested, 1.1% active; in the data active = inhibition above about 60%
A3G deaminase = APOBEC3G DNA deaminase inhibitors, primary screen, biochemical, fluorescence, single-stranded DNA substrate, uHTS; inhibition, % at 20 µM; recombinant A3G, ssDNA deamination FAM/TAMRA fluorescence; 330,000 tested, 0.28% active; AID 493012, 2011; DNA dC->dU-editing enzyme APOBEC-3G (Homo sapiens), Q9HC16;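 active = inhibition of at least 40% at 20 µM, with no more than 30% in the related APOBEC3A deaminase screen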;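 note: plate controls were DMSO wells with A3G for no effect and wells lacking A3G enzyme for full effect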
Target sequence (Q9HC16 whole entry, looked up): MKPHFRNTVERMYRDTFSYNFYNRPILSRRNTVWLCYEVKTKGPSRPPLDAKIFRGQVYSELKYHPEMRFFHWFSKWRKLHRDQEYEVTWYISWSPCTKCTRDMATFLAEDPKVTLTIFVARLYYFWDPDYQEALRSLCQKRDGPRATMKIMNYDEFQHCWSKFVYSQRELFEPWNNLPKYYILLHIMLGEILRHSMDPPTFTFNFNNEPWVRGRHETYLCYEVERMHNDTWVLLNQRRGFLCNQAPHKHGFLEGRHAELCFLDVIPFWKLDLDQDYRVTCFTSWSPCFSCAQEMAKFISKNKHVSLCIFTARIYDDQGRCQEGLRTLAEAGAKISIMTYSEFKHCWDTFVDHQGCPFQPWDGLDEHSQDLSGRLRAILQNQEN
Wnt bcat act = Wnt/beta-catenin pathway activators, primary screen, cell-based, plate reader, single point; Wnt/beta-catenin reporter cell assay, activator; activation, % at 9.35 µM; 300,000 tested, 1.2% active; AID 743398, 2014; in the data active = activation above about 30%, passing the limit was not always enough; inconclusive = no clear call, values can overlap the other calls;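 note: 0% = neutral control wells and 100% = positive control wells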
MITF TRPM1 HTS = activators of MITF-driven TRPM1 promoter reporter, primary screen, cell-based, SK-MEL-5, luciferase, single point; SK-MEL-5 TRPM1-promoter luciferase, 24 h; % of positive control, neutral wells = 0; activation, % at 12.5 µM; 300,000 tested, 0.75% active;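 active = mean activation of at least 80% with every replicate also reaching 80%; inconclusive = mean reaches 80% but some replicate falls short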;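 note: 0% = neutral control wells and 100% = parthenolide positive control wells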
esBAF inh = Bmi1 luciferase reporter increase in mESCs, primary screen, esBAF inhibitor project, mouse ES cells, Bmi1 luciferase knock-in, single point; AID 602393, 2012; 24 h; 100% = twice the neutral-well signal; reporter increase, % at 12.5 µM; 350,000 tested, 2% active; in the data active = activation above about 40%; inconclusive = no clear call, values can overlap the other calls;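 note: 0% = median of the plate's neutral control wells and 100% = double that signal; a rise in the Bmi1 reporter signal indicates esBAF inhibition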
APOBEC3A inh = APOBEC3A ssDNA deaminase inhibitors, primary screen, selectivity assay for APOBEC3G inhibitor project, biochemical, FAM/TAMRA oligo cleavage fluorescence; inhibition, % at 20 µM; AID 493011, 2011; DNA dC->dU-editing enzyme APOBEC-3A (Homo sapiens), P31941; 330,000 tested, 0.41% active; recombinant A3A, FAM/TAMRA ssDNA deamination fluorescence;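 active = at least 40% inhibition at 20 µM here, with at most 30% in a related deaminase screen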;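 note: plate controls were A3A with DMSO for no effect and wells lacking A3A enzyme for full effect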
Target sequence (P31941 whole entry, looked up): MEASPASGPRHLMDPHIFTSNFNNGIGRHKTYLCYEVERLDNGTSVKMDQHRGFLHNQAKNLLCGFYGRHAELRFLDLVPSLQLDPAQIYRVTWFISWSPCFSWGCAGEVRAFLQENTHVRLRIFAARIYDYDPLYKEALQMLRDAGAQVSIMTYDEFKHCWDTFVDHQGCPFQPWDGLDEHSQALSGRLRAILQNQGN
Active calls of the source: *. Only some compounds are listed: those with a hit (about 3.6% of all), similar ones and a draw of the others.

`Cc1ccc(-c2nnc(CCC(=O)N(C)Cc3nccs3)o2)s1` gave PHOSPHO1 inh -1, A3G deaminase -6, Wnt bcat act 4, MITF TRPM1 HTS 40, esBAF inh 44* and APOBEC3A inh -3.
Screening CC(=O)Nc1ccc(NC(=S)NC(=O)c2oc3ccccc3c2C)cc1 returned PHOSPHO1 inh -10, A3G deaminase -3, MITF TRPM1 HTS 10 and APOBEC3A inh 2.
`CCN1/C(=C2\OC(=S)N(C)C2=O)C=Cc2ccccc21` gave PHOSPHO1 inh 2, A3G deaminase -9, Wnt bcat act 0, MITF TRPM1 HTS 3, esBAF inh -12 and APOBEC3A inh -2.
Screening C[C@H](O)C#Cc1ccc([C@@H]2[C@@H](CO)N3CCCCN(C(=O)c4ccc5c(c4)OCO5)C[C@@H]23)cc1 returned esBAF inh 22.
Screening CCCNC(=O)[C@@H]1[C@@H](CO)[C@@H]2Cn3c(ccc(-c4ccccc4F)c3=O)[C@H]1N2C(C)=O returned esBAF inh -2.
`COc1ccc(NC(=O)Nc2nnc(-c3ccco3)s2)cc1` gave PHOSPHO1 inh 15, A3G deaminase -5, Wnt bcat act 53*, MITF TRPM1 HTS 78, esBAF inh 30 and APOBEC3A inh -4.
For CCCCCn1cnc2c(sc3nc4c(cc32)CSC(C)(C)C4)c1=O the results were PHOSPHO1 inh -18, A3G deaminase 0, MITF TRPM1 HTS 94*, esBAF inh 39 and APOBEC3A inh 0.
`Fc1cccc(Cl)c1Cc1noc(/C=C/c2ccccc2)n1` gave PHOSPHO1 inh 18, A3G deaminase -4, Wnt bcat act 15, MITF TRPM1 HTS 60, esBAF inh 43* and APOBEC3A inh -3.
For CCCn1c(=O)c2sccc2n2c(CCCC(=O)NCc3cccnc3)nnc12 the results were PHOSPHO1 inh 21, A3G deaminase 0, Wnt bcat act -1, MITF TRPM1 HTS 3, esBAF inh 7 and APOBEC3A inh -2.
Cc1noc(C)c1S(=O)(=O)Nc1cccc2c1O[C@@H](CN(C)S(C)(=O)=O)[C@@H](C)CN([C@H](C)CO)C2=O was read as esBAF inh -6.
For COc1cccc(NC(=S)Nc2cc(C)cc(C)n2)c1 the results were PHOSPHO1 inh -6, A3G deaminase 0, Wnt bcat act 54*, esBAF inh inconclusive and APOBEC3A inh 4.
For COc1cccc(NC(=O)c2ccco2)c1 the results were PHOSPHO1 inh 12, A3G deaminase -5, MITF TRPM1 HTS 35, esBAF inh 60* and APOBEC3A inh -1.
`Cc1cccc(NC(c2ccc(O)cc2)c2ccc3ccc(C)nc3c2O)n1` (stereo not given) gave PHOSPHO1 inh 63*, A3G deaminase 1, esBAF inh -1 and APOBEC3A inh -3.
For CCOc1ccc2nc(SCC#N)c(C#N)cc2c1 the results were PHOSPHO1 inh 28, A3G deaminase -7, Wnt bcat act 82*, MITF TRPM1 HTS -6, esBAF inh -8 and APOBEC3A inh -5.
Screening N#C/C(=C\c1ccc(OC(=O)c2cccs2)cc1)c1nc2ccccc2[nH]1 returned PHOSPHO1 inh -12, A3G deaminase 0, Wnt bcat act 35*, MITF TRPM1 HTS 58 and APOBEC3A inh 0.
COc1ccccc1CNC(=O)C[C@@H]1C[C@H]2c3cc(NC(=O)c4ccc5c(c4)OCO5)ccc3O[C@H]2[C@H](CO)O1 was read as esBAF inh 17.
For CCCNC(=O)N1C[C@@H]2[C@H](c3ccccc31)[C@H](CO)N2C(=O)c1ccccc1 the results were esBAF inh 2.
Screening Cc1ccccc1OCc1nnc(SCC(=O)NCc2ccccc2)n1C returned PHOSPHO1 inh 48, A3G deaminase -3, Wnt bcat act -1, MITF TRPM1 HTS -5, esBAF inh -8 and APOBEC3A inh 0.
Screening O=C(C[C@H]1C[C@@H]2c3cc(NC(=O)c4cccnc4)ccc3O[C@@H]2[C@H](CO)O1)NCC1CC1 returned esBAF inh 0.
For CCOC(=O)c1ccc2ncc(-c3ccccc3)nc2c1 the results were PHOSPHO1 inh -22, Wnt bcat act 12 and MITF TRPM1 HTS 111*.
`C[C@@H]1CN([C@H](C)CO)C(=O)c2cc(-c3cccc(F)c3)cnc2O[C@@H]1CN(C)Cc1cccc(F)c1` gave esBAF inh 0.
`C[C@H](CO)N1C[C@H](C)[C@H](CN(C)C(=O)c2ccncc2)OCc2ccccc2-c2ccccc2C1=O` gave esBAF inh -5.
For CC1CCCN(C(=O)CSc2nnc(-c3ccc(O)cc3)o2)C1 (stereo not given) the results were PHOSPHO1 inh 49, A3G deaminase -7, Wnt bcat act 11, MITF TRPM1 HTS 11, esBAF inh 8 and APOBEC3A inh -2.
Screening COc1ccc(NC(=O)c2oc3ccccc3c2NC(=O)C2CCCO2)cc1OC (stereo not given) returned PHOSPHO1 inh 38, A3G deaminase -3, Wnt bcat act -3, MITF TRPM1 HTS 24, esBAF inh 63* and APOBEC3A inh 6.
O=C(Nc1ccc2c(c1)OCCO2)C1C(c2ccccc2)=Nc2ccccc2N1C(=O)c1cccnc1 (stereo not given) was read as Wnt bcat act 50*.
CCOC(=O)C1CCN(C(=O)c2cc(COc3ccc(F)cc3F)on2)CC1 was read as PHOSPHO1 inh 14, A3G deaminase -3, Wnt bcat act 17, MITF TRPM1 HTS 111* and APOBEC3A inh -2.
`CN(C)S(=O)(=O)c1ccc(NC(=O)/C=C/c2ccccc2Cl)cc1` gave PHOSPHO1 inh 12, A3G deaminase -7, Wnt bcat act 2, MITF TRPM1 HTS 43 and APOBEC3A inh -1.
Screening O=C(Nc1sc2c(c1C(=O)O)CCC2)c1ccc(F)cc1 returned PHOSPHO1 inh 5, A3G deaminase -4, Wnt bcat act 2, MITF TRPM1 HTS 20, esBAF inh 63* and APOBEC3A inh 0.
COc1ccc(NC(=O)c2cc(-c3ccc(F)cc3C)n[nH]2)cc1OC was read as Wnt bcat act 6 and esBAF inh 21.
`S=c1[nH]nc(-c2cccnc2)n1/N=C/c1ccco1` gave PHOSPHO1 inh -94, A3G deaminase 36, Wnt bcat act 3, MITF TRPM1 HTS 0 and APOBEC3A inh -1.
`COc1ccc(OC)c2sc(N3CCCCC3)nc12` gave PHOSPHO1 inh -11, A3G deaminase -4, Wnt bcat act 24, esBAF inh 46* and APOBEC3A inh 26.
O=C(c1cccs1)N1CCN=C1SCc1ccc(F)cc1 was read as PHOSPHO1 inh 27, A3G deaminase -6, Wnt bcat act 37*, MITF TRPM1 HTS 9 and APOBEC3A inh -2.
For Cc1noc(C)c1S(=O)(=O)Nc1ccc2c(c1)C(=O)N([C@H](C)CO)C[C@@H](C)[C@H](CN(C)S(=O)(=O)c1cccs1)OCCCC[C@H](C)O2 the results were esBAF inh -3.
